Assay results: PubChem BioAssay AID1117361 (Southern Research Institute, 2015)
About 900 (25%) of roughly 3,600 compounds were called active. These entries were drawn from the full list. Measured potencies and affinities stand elsewhere. A number with no mark means an inactive call. How the calls were made is not given here.

The compounds below were run against Protein Tat (Human immunodeficiency virus type 1 group M subtype B (isolate HXB2)) (UniProt P04608) (assay: HIV-1 Tat–TAR interaction blockers – biochemical, fluorescence polarization, FAM-labeled TAR RNA, counter-screen for Vif-APOBEC3G degradation inhibitor project, dose response (AID 1117361)). Settings: Tat-TAR RNA binding; series mostly up to 100 µM; inhibition: at the top concentration.

Row | SMILES | inhibition [%] | outcome
1 | Cn1c(=O)c2c(nc(NCCc3ccccc3)n2Cc2ccccc2)n(C)c1=O | 2.73 | 
2 | CC(=O)c1ccc(N2CCN(C(=O)C3CCC3)CC2)cc1 | 5.41 | 
3 | CC1(C)CC(=O)C2=C(C1)NCN(Cc1ccc3c(c1)OCO3)C2 | 2.73 | 
4 | COC(=O)c1cccc(NC(=O)c2ccc3c(c2)C(=O)N(CC2CCCO2)C3=O)c1 (centres undefined) | 4.73 | 
5 | O=c1[nH]c2ccc(NS(=O)(=O)c3ccc(F)c(Cl)c3)cc2[nH]1 |  | inactive
6 | O=C(O)c1cccc2c1Oc1ccccc1S2(=O)=O | 1.67 | 
7 | CCN1CNC(=S)N(CCc2ccccc2)C1 |  | inactive
8 | CCOc1ccc2nc(Cl)c(C3CC(c4ccccc4)=NN3C(=O)c3cccs3)cc2c1 (centres undefined) |  | inactive
9 | O=C(NCCC1CCCCN1S(=O)(=O)c1ccc(F)cc1)C(=O)NCc1ccccn1 (centres undefined) | 1 | 
10 | CC(C(=O)N1CCCCC1)n1ncn2cccc2c1=O (centres undefined) | 14.3 | 
11 | OCCN1CCN(CC(O)COc2ccc3ccccc3c2)CC1 (centres undefined) | 6.76 | 
12 | CCOc1ccc(N(CC(=O)N2CCC(Cc3ccccc3)CC2)S(C)(=O)=O)cc1 |  | inactive
13 | C#CC[N+]1(CC#Cc2ccccc2)CCCC1 |  | inactive
14 | CC1(C(=O)O)Cc2ccccc2C(=O)O1 (centres undefined) | 8.19 | 
15 | CC12CCC(C(=O)Nc3cc(F)ccc3F)(CC1=O)C2(C)C (centres undefined) |  | inactive
16 | O=C(c1ccc(S(=O)(=O)N2CCOCC2)cc1)N1CCN(c2cccc(Cl)c2)CC1 | 2.73 | 
17 | CN(C)CCCN(CCCN(C)C)C(=S)Nc1ccc(S(=O)(=O)N2CCOCC2)cc1 | 1.65 | 
18 | CC1(C)CC(=O)C(N=Nc2ccc(Br)cc2)=C(O)C1 | 9.9 | 
19 | COCc1nnc(NC(=O)c2ccc(S(=O)(=O)N(C)C3CCCCC3)cc2)o1 | 4.09 | 
20 | O=C(c1ccccc1S(=O)(=O)NCc1ccccc1)N1CCCC1 | 3.38 | 
21 | C=CCn1c(Sc2nc(C)cs2)nc2c1c(=O)[nH]c(=O)n2C | 3.38 | 
22 | O=C(NCc1cccnc1)C1c2ccccc2C(=O)N1C1CCCC1 (centres undefined) | 7.43 | 
23 | NNc1ccc([N+](=O)[O-])c2[nH][nH]c(=O)c12 |  | inactive

Row | SMILES | inhibition [%] | outcome
24 | CCCNC(=O)c1ccccc1NC(=O)c1ccc(CSc2ccccc2)cc1 |  | inactive
25 | COc1ccc(-c2cc(C)nc(SCC(=O)c3cccc([N+](=O)[O-])c3)n2)cc1 | 5.01 | 
26 | C=C1C(=O)C2=CC1CCC(=O)C1(C)CCC(OC(C)=O)C(C)(C)C1CC2O (centres undefined) |  | inactive
27 | CCn1c(SCC(=O)n2nc(C)cc2C)nnc1-c1ccc2c(c1)OCO2 | 0.68 | 
28 | O=C(/C=C/c1cccs1)N1CCN(c2ccc(O)cc2)CC1 |  | inactive
29 | O=C(Nc1ccc(Br)cn1)C1CCN(S(=O)(=O)c2cccs2)CC1 |  | inactive
30 | Cc1ccc(Nc2nc3nonc3nc2N(C)C)cc1 | 4.77 | 
31 | CCc1nc2ccc(Cc3ccc4nc(CC)[nH]c4c3)cc2[nH]1 | 2.34 | 
32 | Cc1ccc(S(=O)(=O)N(CC(=O)N/N=C/c2cccc3c2OCCO3)c2ccccc2F)cc1 |  | inactive
33 | Cn1cnnc1SCC(=O)Nc1ccccc1C(=O)NC1CC1 |  | inactive
34 | Cc1ccc(-n2c(Cc3cccn3C)nnc2SCC(=O)Nc2nnc(C)s2)cc1 | 9.55 | 
35 | COCC(=O)Nc1nnc(COc2ccccc2)s1 | 0.68 | 
36 | N#Cc1ccccc1NC(=O)COC(=O)c1ccc(S(=O)(=O)N2CCCC2)cc1 | 8.78 | 
37 | O=C(NC(=O)N1CCN(c2ccc([N+](=O)[O-])cn2)CC1)c1c(Cl)cccc1Cl | 19.8 | 
38 | CC1CC(C)CN(S(=O)(=O)c2ccc(NC(=O)c3ccc(=O)[nH]c3)cc2)C1 (centres undefined) |  | inactive
39 | COc1ccc(-n2ncc3c(NCc4ccccn4)ncnc32)cc1 | 2.03 | 
40 | CC(=O)Nc1ccc(S(=O)(=O)N2CCN(Cc3ccccn3)CC2)cc1 | 7.43 | 
41 | COc1ccc(S(=O)(=O)N(CCc2ccccc2)CC(=O)NC(C)C)cc1 | 10.8 | 
42 | O=C(Cn1c(=O)oc2ccccc21)N1CCN(S(=O)(=O)c2ccccc2)CC1 | 16.5 | 
43 | CCOC(=O)N1CCN(c2c(NCc3ccccc3Cl)c(=O)c2=O)CC1 |  | inactive
44 | CC(C)(C)OC(=O)N1CCN(c2ccc([N+](=O)[O-])cc2)CC1 |  | inactive
45 | CC(C)(C)C(=O)O/N=C(\N)c1c(Cl)cccc1Cl |  | inactive
46 | C=CCc1ccc(OCCOCCNCCCC)c(OC)c1 | 1 | 

Row | SMILES | inhibition [%] | outcome
47 | Cn1c(=O)c2c(nc(CN3CCOCC3)n2CCN2CCOCC2)n(C)c1=O | 6.08 | 
48 | O=C(CSc1nc(-c2ccccc2)cc(C(F)(F)F)n1)c1cccc([N+](=O)[O-])c1 | 7.5 | 
49 | COc1ccc(CCNC(=O)CSc2nc(-c3ccco3)cc(C(F)(F)F)n2)cc1 | 10.2 | 
50 | Cc1c(F)cccc1NC(=O)CCCCCC1NC(=O)NC1C (centres undefined) |  | inactive
51 | Cc1ccc(S(=O)(=O)C(F)(F)F)cc1NC(=O)c1cccnc1 |  | inactive
52 | COc1cc([N+](=O)[O-])ccc1NC(=O)Oc1ccc(NC(C)=O)cc1 |  | inactive
53 | O=c1cc(-c2ccc(O)c(O)c2)oc2cc(O)c(C3OC(CO)C(O)C(O)C3O)c(O)c12 (centres undefined) | 14 | 
54 | CC1C(=O)N2CCCc3cc(NC(=O)C(=O)NCc4cccnc4)cc1c32 (centres undefined) |  | inactive
55 | COc1cc(C2Nc3ccccc3C(=O)N2c2ccccc2)ccc1O (centres undefined) | 4.77 | 
56 | Clc1ccc(-c2nc3cnccn3c2Nc2ccc3c(c2)OCO3)cc1 |  | inactive
57 | COc1cccc(-c2cc(C(=O)Nc3c(C)n(C)n(-c4ccccc4)c3=O)no2)c1 |  | inactive
58 | CC[n+]1ccc(C)c2cc(S(=O)C(F)(F)F)ccc21 (centres undefined) | 9.46 | 
59 | COc1ccc(CNC(=O)c2ccc(NC(=O)C3CCCO3)cc2)cc1 (centres undefined) | 3.38 | 
60 | COc1ccc(C(=O)Nc2nncs2)cc1S(=O)(=O)N1CC(c2ccccc2)CC1=O (centres undefined) | 2.03 | 
61 | COC(=O)C(C(=O)Nc1ccc(OC)cc1)C1CCCCCC1 (centres undefined) | 12.3 | 
62 | COCCn1nnnc1C(c1cccs1)N1CCN(c2cc(C)ccc2C)CC1 (centres undefined) | 3.38 | 
63 | Cc1ccc(C(=O)OC2CCS(=O)(=O)c3sccc32)cc1 (centres undefined) | 8.87 | 
64 | COC(=O)c1ccc(NC(=O)CN2CCCC2)cc1 | 2.7 | 
65 | COC(=O)Cc1ccc(NC(=S)NNC(=O)C2CC2)cc1 |  | inactive
66 | COC(=O)c1c(NC(=O)CSc2nnc(CNc3ccc(Cl)cc3)o2)sc(C)c1C |  | inactive
67 | CCc1nnc(NC(=O)CSc2nnc(Cc3ccccc3)o2)s1 | 1.36 | 
68 | CCOC(=O)C1=C(Cn2cnc3ccccc32)NC(=O)NC1c1ccc(OC)cc1 (centres undefined) |  | inactive
69 | Cc1ccc(C(=O)Oc2ccc(C(=O)COC(=O)c3cnccn3)cc2)cc1 |  | inactive
